Measured values published in PubChem BioAssay (NCI).
Values joined by “and” are separate entries in the source; they are usually repeats but may differ in a detail not shown here. Equal entries are not always repeated. About 83,000 compounds went through this panel and 20% of them were active in at least one assay; those are over-represented in the sample as a whole.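 Interpretation: 100, growth as untreated; towards 0, rising growth inhibition; 0, no net growth; 0 to -100, cell death. Compounds scoring below 10 were considered active.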 Active and inactive are the calls of the source.

What was measured:
Assay in all cases: NCI-60 one-dose screen, 48 h (100 = growth as untreated, 0 = no growth, -100 = all killed)
Conditions in all cases: 10 µM unless noted
[1] = tested on: T-47D breast
[2] = tested on: MDA-MB-435 melanoma
[3] = tested on: SW-620 colon
[4] = tested on: MCF7 breast
[5] = tested on: HCT-116 colon
[6] = tested on: HCC-2998 colon
[7] = tested on: KM12 colon
[8] = tested on: MDA-MB-468 breast

Structure (SMILES)	growth [1]	growth [2]	growth [3]	growth [4]	growth [5]	growth [6]	growth [7]	growth [8]
COc1ccc2c(c1)c(-c1cc(N)n3nc(-c4c[nH]c5ccccc45)cc3n1)cn2C	-63.5% (active)	-74% (active)	-89.5% (active)	-72% (active)	-85.9% (active)	-80.6% (active)	-74.8% (active)	-73.8% (active)
O=C1CCC(N2C(=O)c3cccc(NCCOCCOCCOCCC(=O)NCCCC(=O)NC(c4ccc5c(c4)OCO5)c4cc(Cl)c5cccnc5c4O)c3C2=O)C(=O)C1 (stereo unspecified)	16% (inactive)	47.4% (inactive)	39% (inactive)		28.3% (inactive)	30% (inactive)	13.4% (inactive)	-33.9% (active)
Nc1cc(-c2c[nH]c3ccc(F)cc23)nc2cc(-c3c[nH]c4ccccc34)nn12	18.3% (inactive)	4.81% (active)	-66.1% (active)	-22.9% (active)	-41.8% (active)	-59.2% (active)		-18.9% (active)
Clc1ccc2c(NCCNC34CC5CC(CC(C5)C3)C4)ccnc2c1	-47.2% (active)	-72.3% (active)	-47.1% (active)	-78.7% (active)	-40.1% (active)	-89.5% (active)	-96.8% (active)	-92.3% (active)
CN(C)C(=O)c1cc(-c2ccc3ncnc(N4CCc5cc(F)c(Cl)cc54)c3c2)cnc1N	-59.1% (active)	-58.5% (active)	-51.8% (active)	-59.9% (active)	-97.4% (active)	-82.2% (active)	-58.3% (active)	-80.4% (active)
CN1CCN(C(=O)CCN(C(=O)Oc2cc3c(c4ccccc24)[C@H](CCl)CN3C(=O)c2cc3cc(OCCCN4CCC4)ccc3[nH]2)[C@H]2CCSSC2)CC1	-40.9% (active)	-37.1% (active)	-54.2% (active)		-42.7% (active)	-91.2% (active)	-63.3% (active)	-82.9% (active)
O=C1Nc2cc(-c3ccc(NS(=O)(=O)c4ccc(C(F)(F)F)cc4)cc3)ccc2/C1=C/c1ccc[nH]1	18.1% (inactive)	9.69% (active)	33.3% (inactive)	0.78% (active)	2.8% (active)	30.5% (inactive)	20.8% (inactive)	-26.2% (active)
COC(=O)c1c(C(=O)OC)c2ccc3c4ccccc4ccc3n2c1C(=O)C(C)Br (stereo unspecified)	36.5% (inactive)	10.3% (inactive)	9.86% (active)		14% (inactive)	67.9% (inactive)	91.5% (inactive)	50.7% (inactive)
CCCCN1C(=O)/C(=C\C(=O)c2cc3ccccc3oc2=O)c2ccccc21	23.6% (inactive)	84.2% (inactive)	-47.6% (active)	41% (inactive)	51.3% (inactive)	93.9% (inactive)	85% (inactive)	18.1% (inactive)
O=C(OCCOCCO)N(c1cccc(Br)c1)c1nc(SCCN2CCOCC2)nc2c1cnn2CC(Cl)c1ccc(Br)cc1 (stereo unspecified)	13.6% (inactive)	9.72% (active)	17.8% (inactive)	4.77% (active)	10.8% (inactive)	12% (inactive)	-8.97% (active)	-2.54% (active)
CCOc1ccccc1[C@H]1C(C(=O)c2ccc(Cl)cc2)C2(N[C@@H]1c1ccccc1)C(=O)Nc1ccc(Cl)cc12 (stereo partly specified)	19.9% (inactive)	24.1% (inactive)	38.1% (inactive)	5.27% (active)	11.1% (inactive)	20.4% (inactive)	24.2% (inactive)	4.39% (active)
CCN1C(=O)N(CC)C2NNC(Sc3c(C(=O)O)c4ccccc4n(CCC(C)C)c3=O)=NC21 (stereo unspecified)	73.5% (inactive)	-53.6% (active)	28.4% (inactive)	9.16% (active)	3.95% (active)	3.88% (active)	21.3% (inactive)	7.98% (active)
COc1ccc(C(=O)/C=C/c2ccc3c(c2)OCCO3)cc1S(N)(=O)=O	53% (inactive)	87.8% (inactive)	32.3% (inactive)	23.2% (inactive)	42.9% (inactive)	99.1% (inactive)	85.8% (inactive)	80.7% (inactive)
O=C(N/N=C/c1ccc(Cl)cc1)c1ccc(OCc2nc3ccc(Cl)cc3[nH]2)cc1	-19.6% (active)	-15.7% (active)	-40.3% (active)	-21.7% (active)	22.7% (inactive)	18.2% (inactive)	52.9% (inactive)	52.4% (inactive)
COC(=O)c1cc(C(=O)C(Br)Br)n2c1ccc1c3ccccc3ccc12	1.99% (active)	79% (inactive)	45.2% (inactive)	5.77% (active)	49.6% (inactive)	43.5% (inactive)		-8.15% (active)
CC[C@@]12CC(C(=O)OC)=C3Nc4cc5c(cc4[C@@]34CCN(C[C@H]3O[C@H]31)[C@@H]24)[C@@H]1[C@H](O5)[C@@H](O)[C@@]2(CC)CC(C(=O)OC)=C3Nc4cc(O)ccc4[C@@]34CCN1[C@@H]24	-37.5% (active)	-54.3% (active)	-71.1% (active)	-56.8% (active)	-50.4% (active)	-85.4% (active)		-78.5% (active)
C=CCSc1nnc(-c2ccc(-c3nc4ccc(Cl)cc4[nH]3)cc2)o1	68.4% (inactive)	-22.5% (active)	27.8% (inactive)	25.1% (inactive)	29.5% (inactive)	83.4% (inactive)	34.6% (inactive)	28.6% (inactive)
Fc1ccccc1CNc1nc(SCCN2CCOCC2)nc2c1cnn2CC(Cl)c1ccc(Br)cc1 (stereo unspecified)	14.2% (inactive)	29.6% (inactive)	-51% (active)	21.3% (inactive)	26.1% (inactive)	21.4% (inactive)	8.13% (active)	22.1% (inactive)
Oc1ccc(F)c(Nc2nc(SCCN3CCOCC3)nc3c2cnn3CC(Cl)c2ccc(Br)cc2)c1 (stereo unspecified)	-6.68% (active)	17.8% (inactive)	29.3% (inactive)	7.39% (active)	14.9% (inactive)	15.8% (inactive)	11% (inactive)	-20.5% (active)
O=C(CCl)Nc1ccc(C(=O)/C=C/c2cc3ccccc3nc2Cl)cc1	-46.9% (active) and 51.1% (inactive)	-54.9% (active) and 52.1% (inactive)	-78.3% (active) and 48.9% (inactive)	-57.1% (active) and 24.9% (inactive)	8.67% (active) and 39.7% (inactive)	-93.4% (active) and 51.1% (inactive)	-68.6% (active) and 22.5% (inactive)	-82.5% (active) and 54.9% (inactive)
C#CCN(C)CCCOc1ccc(N(CC)C(=O)c2cc(C(C)C)c(O)cc2O)cc1Cl	10.1% (inactive)	-26.1% (active)	6.65% (active)	0.137% (active)	-3.98% (active)	-78.2% (active)		-46.8% (active)
Cc1ccccc1Nc1nnc(-c2c[nH]c3ccccc23)o1	39.7% (inactive)	-47.2% (active)	19.6% (inactive)		19.3% (inactive)	11.3% (inactive)	25% (inactive)	-35.5% (active)
Nc1cc(-c2c[nH]c3ccc(Cl)cc23)nc2cc(-c3c[nH]c4ccccc34)nn12	-5.16% (active)	-51% (active)	-79.6% (active)	-68.3% (active)	-83.9% (active)	-81.2% (active)	-70.5% (active)	-72.3% (active)
CCCCCCCCCc1ccc(C(=O)Nc2cc(C)ccc2C(=O)OC)cc1	99.1% (inactive)	105% (inactive)	99.7% (inactive)	91.2% (inactive)	96.7% (inactive)	122% (inactive)		118% (inactive)
Cc1ccc2nc(SCc3ccccc3F)n(-c3ccccc3)c(=O)c2c1	81.4% (inactive)	111% (inactive)	104% (inactive)	89.2% (inactive)	68.2% (inactive)	109% (inactive)	93.7% (inactive)	89.3% (inactive)
NS(=O)(=O)c1ccc(N2N=C(c3ccc(NC(=O)Nc4ccccc4)cc3)CC2c2ccc(Br)cc2)cc1 (stereo unspecified)	-73.8% (active)	-93.8% (active)	-3.46% (active)	-79.1% (active)	-68.1% (active)	-100% (active)	-15.7% (active)	-95% (active)
COC(=O)c1cccc(Oc2ccc(NC(=O)Nc3cc(C(F)(F)F)ccc3F)cc2)c1	47% (inactive)	92.4% (inactive)	89.7% (inactive)	61.8% (inactive)	60.7% (inactive)	96.9% (inactive)	75.3% (inactive)	71.5% (inactive)
Cc1nc(Nc2ccccn2)sc1C1=NNC(c2ccccc2F)C1 (stereo unspecified)	33.5% (inactive)	-17.9% (active)	32.1% (inactive)	20.1% (inactive)	34.3% (inactive)	95.7% (inactive)	23.4% (inactive)	-13.7% (active)
COc1ccc(-c2cc(C(=O)N=Nc3c(O)[nH]c4ccc(Cl)cc34)c3ccccc3n2)cc1OC	106% (inactive)	119% (inactive)	103% (inactive)	87.8% (inactive)	101% (inactive)	109% (inactive)	101% (inactive)	98.9% (inactive)
CC1=C(C(=O)OC(C)C)C(c2ccc(O)cc2)NC(=O)N1 (stereo unspecified)	101% (inactive)	99.9% (inactive)	103% (inactive)	98.6% (inactive)	97.1% (inactive)	111% (inactive)	111% (inactive)	103% (inactive)
